Test results: the supplement of paper PMC4166925
± gives the standard deviation of the averaged measurements. Whole data set: some 33,000 sequences, median “E-score (dimensionless, -0.5 to 0.5)” near -0.046, cut for the highest 2% near 0.36. The sample holds the highest values, similar sequences and a random draw of the others, so the mix is not that of the screen.

tested on: T1, SpTbr T-box DNA-binding domain (GST fusion); experiment: PBM E-score of 8-mer (E-score (dimensionless, -0.5 to 0.5)); Tbr is Tbrain of the sea star Patiria miniata (Pm) or the sea urchin Strongylocentrotus purpuratus (Sp); higher = stronger binding preference; details: the construct has about 5 more residues each side
T1 sequence: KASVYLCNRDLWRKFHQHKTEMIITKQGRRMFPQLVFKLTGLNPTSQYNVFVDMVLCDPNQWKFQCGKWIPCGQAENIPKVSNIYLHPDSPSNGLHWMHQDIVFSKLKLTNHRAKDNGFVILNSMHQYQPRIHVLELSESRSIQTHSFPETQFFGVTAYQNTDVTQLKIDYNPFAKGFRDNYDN
In short: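 Expression of GST-fused Tbr T-box DNA-binding domains, each holding the full T-box plus roughly five flanking residues, was carried out in BL21 E. coli at 20 °C, with purification by glutathione affinity chromatography. Universal Agilent arrays made double-stranded by primer extension were incubated with the protein at 200 nM in PBS (pH 7.5), then scanned and quantified. All ungapped 8-mers were scored from probe intensities, and each received an enrichment E-score from the Universal PBM Analysis Suite, averaged over duplicate arrays.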

Sequence | PBM E-score of 8-mer
CGTGCTCA | -0.0222 ± 0.013
ACTTGTCA | 0.4189 ± 0.00086
GCGCGACA | 0.3438 ± 0.0009
GTGTGTAA | 0.27 ± 0.0036
TCACCCGA | 0.0108 ± 0.15
CCCCTTAG | -0.184 ± 0.068
GCTCGCCC | -0.196 ± 0.039
TCACTTCA | 0.151 ± 0.018
GTTCGCCA | 0.158 ± 0.011
AATGTCAT | -0.162 ± 0.031
AACTAGGG | 0.0057 ± 0.046
GCACTTCC | 0.326 ± 0.017
ATAGTGTC | 0.272 ± 0.07
GTGTTATA | 0.4 ± 0.034
ATACCTGG | 0.0363 ± 0.063
CGTTAACG | 0.372 ± 0.0041
CCTCATAA | -0.0692 ± 0.021
CACACTCC | 0.402 ± 0.0059
ACGGTGAC | 0.284 ± 0.0089
GGTGAGAC | 0.3819 ± 0.0012
ACGATGGA | -0.0806 ± 0.066
GTGTGCTA | 0.268 ± 0.025

Sequence | PBM E-score of 8-mer
CTTGGAAC | -0.26 ± 0.046
GACGTGCA | 0.0705 ± 0.07
ACAAAACA | 0.0943 ± 0.064
GCACGCCA | 0.0542 ± 0.013
ACTGCCTA | -0.14 ± 0.028
GTGTCAGA | 0.387 ± 0.023
GTGCTCTA | -0.178 ± 0.029
CCTAACCG | -0.163 ± 0.039
CATGAATC | 0.0324 ± 0.072
ATCCACAC | 0.357 ± 0.0097
GAAGGTGA | 0.348 ± 0.035
GGTACCAA | -0.0861 ± 0.086
GAGGTGAA | 0.198 ± 0.0028
ATGTTAGA | -0.136 ± 0.095
AGCAAGAT | -0.0318 ± 0.027
AGCACCTC | 0.4014 ± 0.004
GGTAGCTA | -0.314 ± 0.032
CAGCTCGG | -0.132 ± 0.057
GCAATACA | -0.0823 ± 0.031
ACACTTAG | 0.383 ± 0.038
CGGAATGC | -0.214 ± 0.051
GCTTCGCA | 0.358 ± 0.017

Sequence | PBM E-score of 8-mer
ATTGTCAC | 0.399 ± 0.013
ATCCAATG | -0.108 ± 0.019
ATGTGTTA | 0.444 ± 0.015
CTTCGCTC | -0.00285 ± 0.036
CCCCTTTC | -0.132 ± 0.052
AGTGTCGA | 0.405 ± 0.0049
AACACCCG | 0.404 ± 0.01
AAAGTAGA | -0.0436 ± 0.055
CGGGTGAA | -0.3489 ± 0.0032
ATGTGTTG | 0.381 ± 0.014
AGTCACAT | 0.1318 ± 0.0012
CACTTGCA | 0.336 ± 0.012
GGTGTAAC | 0.349 ± 0.014
AACCTTTA | 0.000765 ± 0.041
CTCTCACC | 0.38 ± 0.021
GGATGACC | 0.103 ± 0.0083
CTCTGGGC | -0.112 ± 0.012
CGCACCGA | 0.0672 ± 0.045
ATCAGTGG | -0.149 ± 0.015
AGGTGTCC | 0.428 ± 0.0068
CTCGCGCA | 0.248 ± 0.021
GGAGTCAA | -0.0304 ± 0.04

Sequence | PBM E-score of 8-mer
ACTGTTAC | 0.168 ± 0.0045
TCATTTAA | -0.193 ± 0.036
AGTGACGA | 0.329 ± 0.029
GCGTGTAA | 0.0697 ± 0.022
GACTCTCA | 0.0161 ± 0.056
CTGAGAAA | -0.0469 ± 0.13
AAGTGTCA | 0.46288 ± 2.8e-05
ACACATTA | 0.291 ± 0.031
ACGCCCAT | 0.0516 ± 0.054
GCATTCTA | -0.293 ± 0.06
CACCTCCA | 0.3876 ± 0.00048
CCTCCACG | 0.0268 ± 0.029
CAACCTGC | 0.149 ± 0.015
CTTCTCAC | 0.401 ± 0.011
AGCGTTAA | 0.36 ± 0.025
ATGCGGGA | -0.193 ± 0.03
CCGCGACG | 0.0384 ± 0.061
CCTCCTCA | 0.0831 ± 0.027
AACAATGA | 0.0839 ± 0.096
GACCATAC | -0.206 ± 0.012
ACACACCA | 0.287 ± 0.013
AGAGGTTC | -0.172 ± 0.065

Sequence | PBM E-score of 8-mer
AACGCCAT | 0.199 ± 0.029
CGTGTTTA | 0.123 ± 0.047
CAACACGA | 0.185 ± 0.0087
AGTGTCGC | 0.412 ± 0.016
CGCCGGCG | 0.1618 ± 0.00064
ACGCGCCA | 0.201 ± 0.019
CATGTGAG | 0.137 ± 0.0055
AGTACTGA | -0.0534 ± 0.012
ATATCCAT | -0.037 ± 0.059
GGGCGTTA | 0.2697 ± 0.0022
GACCTCTC | -0.153 ± 0.016
GTGTGTCA | 0.346 ± 0.0092
CTGTGAAA | 0.396 ± 0.017
GAACTTAC | -0.0233 ± 0.034
GGTTCAAA | -0.343 ± 0.0085
AATCAGTC | -0.0936 ± 0.015
AGGGGGAT | -0.262 ± 0.033
CCCCAGCG | -0.148 ± 0.02
CTTCGCAA | 0.341 ± 0.029
GACCTTGA | -0.145 ± 0.019
ATTCGCAC | 0.4705 ± 0.0024
